# STK33 kin inh: blocks human STK33 kinase activity | Q9BYT3 | ADP-Glo luminescence, MBP substrate | inhibition, % at 12.5 µM | hit rate 0.44% among 27,000 | AID 2322; in the data active = inhibition above about 20%
# Target sequence (Q9BYT3 whole entry, looked up): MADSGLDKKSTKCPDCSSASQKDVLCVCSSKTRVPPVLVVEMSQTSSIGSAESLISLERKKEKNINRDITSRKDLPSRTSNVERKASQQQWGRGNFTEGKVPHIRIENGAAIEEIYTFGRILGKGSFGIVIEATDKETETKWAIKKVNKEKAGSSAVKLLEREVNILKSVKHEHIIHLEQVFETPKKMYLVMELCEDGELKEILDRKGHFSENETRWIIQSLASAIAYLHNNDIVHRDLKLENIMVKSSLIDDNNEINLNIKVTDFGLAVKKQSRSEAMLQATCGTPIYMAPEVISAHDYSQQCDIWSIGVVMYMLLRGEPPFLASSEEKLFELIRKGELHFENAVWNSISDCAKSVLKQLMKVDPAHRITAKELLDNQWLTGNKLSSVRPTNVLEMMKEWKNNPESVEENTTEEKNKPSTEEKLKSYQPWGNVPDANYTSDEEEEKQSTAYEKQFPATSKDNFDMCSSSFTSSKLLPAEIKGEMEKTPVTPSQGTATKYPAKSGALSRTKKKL
# ID4 binder: binds human ID4 protein on microarray; small molecule microarray, Flag-ID4 binding, fluorescence F/B; calls only; hit rate 1.2% among 31,000; P47928; call rule not given here;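 note: a binder raises fluorescence above local background on the spot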
# The depositor's hits bear a star; i = inactive; . = no result shown; + = active, no number. A selection: hits, their analogues and other compounds. The true share with any hit is near 1.1%.
SMILES,STK33 kin inh,ID4 binder
O=C(CC1CC1)Nc1ccc2c(c1)[C@@H]1C[C@H](CC(=O)NC3CCCC3)O[C@H](CO)[C@@H]1O2,.,+
C[C@@H]1CCCCO[C@H](CN(C)Cc2ccccc2)[C@@H](C)CN([C@@H](C)CO)C(=O)c2cc(NS(=O)(=O)c3ccccc3)ccc2O1,.,i
CC(=O)Nc1ccc(NC(=O)CN(c2ccc(Br)c(C)c2)S(C)(=O)=O)cc1,-3,i
COc1cc(Cl)c(C)cc1NC(=O)CN(C)S(=O)(=O)c1ccccc1,2,i
CNC[C@@H]1Oc2ccc(NS(=O)(=O)c3ccccc3)cc2CC(=O)N([C@@H](C)CO)C[C@@H]1C,-1,i
COc1ccc([Si](C)(C)[C@@H]2[C@@H](CCn3cc(CCO)nn3)O[C@]3(C(=O)N(Cc4ccc(N5CCC5=O)cc4)c4ccccc43)[C@H]2C)cc1,22*,i
CNC[C@@H]1Oc2ccc(NS(C)(=O)=O)cc2C(=O)N([C@@H](C)CO)C[C@@H]1C,-1,.
COC(=O)CCCCCCC(=O)Nc1ccc(NC(=O)CCCC[P+](c2ccccc2)(c2ccccc2)c2ccccc2)cc1,.,+
Nc1nc(SCC(=O)c2ccc3c(c2)OCCO3)n[nH]1,3,i
COC(=O)c1ccccc1NC(=O)CSc1nnc(-c2ccccc2)o1,0,i
Cc1cc(C)nc(NS(=O)(=O)c2ccc(NC(=O)c3ccc(-c4ccccc4)cc3)cc2)n1,-1,i
Cc1cc(=O)oc2cc(NC(=S)NCc3cccnc3)ccc12,-2,+
COc1ccc(S(=O)(=O)N[C@@H]2CCCN(Cc3ccc(OCCO)cc3)C2)cc1,4,i
COC(=O)Nc1nc2ccc(C(=O)c3cccs3)cc2[nH]1,22*,i
C/C=C/C=C/C(=O)c1cc(C)c(O)c(C)c1O,-7,i
CC(=O)Nc1ccc(-n2c(CCC(=O)O)ccc2-c2ccc(C)cc2)cc1,3,+
O=C(CCN1C(=O)C2C3C=CC(C4CC34)C2C1=O)Nc1ccc(F)cc1 (stereo unspecified),5,i
Cc1ccc(C(=O)Nc2ccccc2C(=O)N2CCCC2)cc1S(=O)(=O)N1CCOCC1,12,i
CC(C)Cn1c(SCC(=O)Nc2ccc(F)cc2F)nc2ccccc2c1=O,-3,.
O=C(C[C@@H]1CC[C@@H](NS(=O)(=O)c2ccccc2)[C@H](CO)O1)NCCN1CCCCC1,.,i
COc1cc2ncnc(Nc3ccc(Cl)cc3F)c2cc1OC,26*,i
COc1ccc(OC)c(NC(=O)CNC(=O)c2ccc(Cl)cc2)c1,1,i
O=C(CSc1ccccc1C(=O)O)Nc1ccnc2ccccc12,3,i
Cc1cc(N(CC(=O)Nc2ccc(F)c(Cl)c2)S(C)(=O)=O)ccc1Br,1,i
O=c1cc(-c2ccccc2)oc2cc(O)cc(O)c12,33*,.
SMILES,STK33 kin inh,ID4 binder
CCCn1c(SCC(=O)N2CCOCC2)nnc1-c1ccncc1,1,i
COc1cc(O)c(CC=C(C)C)cc1C(=O)/C=C/c1ccc(O)c(CC=C(C)C)c1,0,.
CCN(CC(=O)Nc1ccccc1OC)S(=O)(=O)c1ccc(C)cc1,6,i
COc1cc2ncnc(Nc3ccc(OCc4ccccc4)cc3)c2cc1OC,1,.
Cc1ccc(N(C(C)C(=O)Nc2c(C)cc(C)cc2C)S(C)(=O)=O)cc1 (stereo unspecified),0,i
COc1ccc(-n2c(SCC(=O)c3cccc([N+](=O)[O-])c3)nnc2-c2ccc(Cl)cc2)cc1,0,i
CCOc1ccc(NC(=O)C2CC=CCC2C(=O)O)cc1 (stereo unspecified),5,i
CCN(CC)CCSc1nnc2c3ccccc3n(CC)c2n1,-2,i
O=C(O)c1cc(NC(=O)C2CC=CCC2C(=O)O)ccc1Cl (stereo unspecified),-3,+
COc1ccc(NC(=S)NCc2cccnc2)cc1OC,-1,i
CCOC(=O)c1ccccc1NC(=O)COc1ccc(C)cc1C(C)(C)C,2,i
Cc1cc(=O)oc2cc(OC(C)C(=O)Nc3sc4c(c3C(N)=O)CCCC4)ccc12 (stereo unspecified),6,+
Cc1ccc(-c2nn(C)c(=O)c3ccccc23)cc1CNC(=O)CN1CCOCC1,-9,i
COc1cccc(-c2cnc3c(c2)C(=O)N([C@H](C)CO)C[C@@H](C)[C@H](CN(C)Cc2cccnc2)O3)c1,.,+
O=C1c2ccccc2C(=O)N1C[C@@H]1CCCN(Cc2cccc(OCCO)c2)C1,-2,i
Cc1ccc2c(c1O)C(=O)c1ccc(O[C@@H]3O[C@H](CO[C@@H]4OC[C@@H](O)[C@H](O)[C@H]4O)[C@@H](O)[C@H](O)[C@H]3O)cc1C2=O,-1,i
CC(=O)Nc1ccc(C(=O)Nc2ccc(S(=O)(=O)Nc3nccs3)cc2)cc1,-2,i
Cc1nn2c(CN(C(=O)c3cccs3)c3ccccc3)nnc2c2ccccc12,-6,i
CNC[C@H]1Oc2ccc(NS(=O)(=O)c3cccs3)cc2CC(=O)N([C@H](C)CO)C[C@@H]1C,.,+
COc1cccc(-c2cc(=O)c3cc(OC)ccc3o2)c1,7,i
O=C(CSc1ncccn1)Nc1ccc(Cl)cc1Cl,2,i
Cc1ccc(C(=O)Nc2cccc(OC(=O)c3cc(S(=O)(=O)N4CCCCC4)ccc3Cl)c2)cc1,0,+
O=C(CSc1nnc(-c2ccc([N+](=O)[O-])cc2)n1-c1ccccc1)Nc1ccc(F)cc1,-1,i
C[C@H]1CCCCO[C@@H](CN(C)C(=O)c2ccncc2)[C@@H](C)CN([C@@H](C)CO)C(=O)c2cc(NS(=O)(=O)c3ccccc3)ccc2O1,.,+
Cn1c(NCCCN)nc2c1c(=O)n(Cc1ccccc1Cl)c(=O)n2C,-1,+
SMILES,STK33 kin inh,ID4 binder
O=C1Cc2c([nH]c3ccc([N+](=O)[O-])cc23)-c2ccccc2N1,23*,.
Cc1c(Cl)c(C(F)(F)F)nn1CCCNC(=O)Nc1cccc([N+](=O)[O-])c1,-3,i
COc1ccc(C(=O)Nc2ccc(C(O)(C(F)(F)F)C(F)(F)F)cc2)cc1,-1,.
COc1ccc(/C=C/C(=O)CC(=O)/C=C/c2cccc(O)c2OC)cc1O,123*,.
Cc1ccccc1OC(C)c1nc(-c2ccccn2)no1 (stereo unspecified),-1,i
O=[N+]([O-])c1ccc(O)c(C(c2c[nH]c3ccccc23)c2c[nH]c3ccccc23)c1,-3,i
O=C(C[C@@H]1CC[C@@H](NS(=O)(=O)c2ccccc2)[C@@H](CO)O1)NCCN1CCCCC1,.,+
CC(=O)c1cccc(NC(=O)CSc2nc(-c3ccccc3)c(-c3ccccc3)o2)c1,12,i
O=C(Nc1sc2c(c1C(=O)NCc1cccnc1)CCCC2)c1ccc(Cl)cc1,2,i
Cc1cc(-c2ccccc2)nc(SCC(=O)Nc2ccc(SC(F)F)cc2)n1,1,i
CNC[C@H]1Oc2ccc(NS(C)(=O)=O)cc2C(=O)N([C@H](C)CO)C[C@@H]1C,.,+
CCN1/C(=C2\C(=O)N=C(C)N2c2ccccc2)C=Cc2ccc(C)cc21,.,i
CNC[C@@H]1Oc2ccc(NS(=O)(=O)c3ccccc3)cc2CC(=O)N([C@@H](C)CO)C[C@H]1C,.,+
O=C(Nc1ccc(Cl)cc1Cl)NC(Cc1ccc(O)cc1)C(=O)O (stereo unspecified),-4,+
Cc1cc(O)c(C=O)c2c1C(=O)Oc1c(C)c(O)c3c(c1O2)C(O)OC3=O (stereo unspecified),59*,.
